PubChem BioAssay (Tox21)
Records with an inconclusive call do not appear. Unmarked numbers belong to inactive results. Calls of active or inactive are those of the source. Calls come from the whole dose curve; as a rule, active = well fitted cell-killing curve with a large enough effect in the repeat runs (not every such curve was filed as active); inconclusive = weak or mixed curves, or effect the other way; inactive = no such curve, though single readings can be large or run the other way.

Experiment: qHTS assay to identify small molecule antagonists of the farnesoid-X-receptor (FXR) signaling pathway - cell viability counter screen (AID 743221); note: nearly all actives have a fitted effect of over 50% in size
Conditions: FXR-bla HEK293T viability, CellTiter-Glo luminescence, 16 h; series mostly up to 62.6 µM; activity change, negative = cytotoxicity: at the top concentration
Source text: National Center for Advancing Translational Sciences [NCATS]
NIH Chemical Genomics Center [NCGC]
U.S. Environmental Protection Agency [EPA]
National Institutes of Environmental Health Sciences [NIEHS]
National Toxicology Program [NTP]
U.S. Food and Drug Administration [FDA]
The farnesoid-X-receptor (FXR), a nuclear hormone receptor, is highly expressed in liver, intestine, kidney and adrenal cortex. Natural ligands of FXR are the bile acids (Cholic acid, Chenodeoxy cholic acid etc). FXR is an important regulator of diverse metabolic pathways, including the bile acid homeostasis, lipid and glucose metabolisms. FXR regulates the expression of target genes by binding either as a monomer or as a heterodimer with the retinoid X receptor (RXR). Numerous studies have reported that FXR exerts protective function during cholestasis, diabetes, liver regeneration, and cancer. To identify compounds that inhibit FXR signaling, GeneBLAzer FXR-UAS-bla HEK 293T cell line (Invitrogen, Carlsbad, CA) containing a beta-lactamase reporter gene under the control of a UAS response element was used to screen the Tox21 10K compound library. The cytotoxicity of the Tox21 compound library against the FXR-bla cell line was tested in parallel by measuring the cell viability using CellTiter-Glo assay in the same wells.
Tox21 Assay Protocol Summary:
FXR-bla cells were dispensed at 5000 cells/5uL/well in 1536-well black wall/clear bottom plates using a Multidrop Combi (Thermo Fisher Scientific, Waltham, MA) dispenser. After the assay plates were incubated at 37 C and 5% CO2 for 5 h, 23 nL of compounds dissolved in DMSO, positive controls or DMSO only was transferred to the assay plate by a Pintool station (Kalypsys, San Diego, CA), followed by addition of 1 uL Chenodeoxycholic acid (50 uM, final concentration in the wells). The assay plates were incubated at 37C for 16 h. After 1 uL of LiveBLAzerTM B/G FRET substrate was added using a Bioraptr Flying Reagent Dispenser (FRD) workstation (Beckman Coulter, Indianapolis, IN), the plates were incubated at room temperature for 2 h, and fluorescence intensity was measured by an Envision plate reader (PerkinElmer, Shelton, CT). For cell viability readout that measures cytotoxicity, 4uL/well of CellTiter-Glo reagent was added into the assay plates using a Bioraptr FRD. After 30 min incubation at room temperature, the luminescence intensity in the plates was measured using a ViewLux plate reader (PerkinElmer).
% is set by controls: 0 for no effect and ±100 for the full control effect; potency is the fitted concentration of half-maximal effect.

Row | Compound | activity change, negative = cytotoxicity | Potency
1 | Cc1cccc(C)c1NC(=O)C(C)N (stereo not given) | -22% | –
2 | CN(C)CCCN1c2ccccc2CCc2ccc(Cl)cc21 | – | 49 µM (active)
3 | COc1c(N2C[C@@H]3CCCN[C@@H]3C2)c(F)cc2c(=O)c(C(=O)O)cn(C3CC3)c12 | 2.83% | –
4 | FC1(F)C(F)(F)C(F)(F)C2(F)C(F)(F)C(F)(F)C(F)(F)C(F)(F)C2(F)C1(F)F (stereo not given) | 5.65% | –
5 | O=C(CCCN1CCC(O)(c2cccc(C(F)(F)F)c2)CC1)c1ccc(F)cc1 | -12.1% | –
6 | C=CCS(=O)(=O)O | -0.656% | –
7 | CC/C=C\CC/C=C/CO | -0.278% | –
8 | CC(NC(CCc1ccccc1)C(=O)O)C(=O)N1C(=O)N(C)CC1C(=O)O (stereo not given) | -0.223% | –
9 | CC(=O)OCC(CCn1cnc2cnc(N)nc21)COC(C)=O | 14.7% | –
10 | N[C@H](C(=O)O)c1ccc(O)cc1 | -1.9% [at 29.1 µM] | –
11 | CC(C)OC(=O)c1ccccc1 | -0.407% [at 81.1 µM] | –
12 | CCOC(=O)CCC(C)=O | -22.5% | –
13 | O=Cc1cccc([N+](=O)[O-])c1 | -2.66% | –
14 | NS(=O)(=O)c1ccc(C(=O)O)cc1 | 9.95% | –
15 | O=c1[nH]c(=O)n([C@H]2C[C@H](O)[C@@H](CO)O2)cc1I | 1.14% | –
16 | CN1C(=O)N(C)C(O)C1O (stereo not given) | 5.22% | –
17 | C[C@H](NC(CCc1ccccc1)C(=O)O)C(=O)N1CCC[C@H]1C(=O)O (stereo not given in full) | -1.75% | –
18 | CCCCCCCCCCCCN(CCCCCCCCCCCC)CCCCCCCCCCCC | 3.43% | –
19 | COC(=O)c1c(Cl)c(Cl)c(C(=O)OC)c(Cl)c1Cl | – | inactive
20 | CCCc1cc(C(N)=S)ccn1 | 3.58% | –

Row | Compound | activity change, negative = cytotoxicity | Potency
21 | CCOC(=O)CC(C)=O | 1.5% [at 81.1 µM] | –
22 | CN1CC(=O)NC1=N | 13.6% | –
23 | CC(C)(O)C#CC(C)(C)O | 2.86% [at 81.1 µM] | –
24 | O=S(O)CO | 6.43% | –
25 | CCCN1CCCC[C@H]1C(=O)Nc1c(C)cccc1C | 7.94% | –
26 | Cc1[nH]c(=O)c(C#N)cc1-c1ccc2nccn2c1 | 1.49% | –
27 | C=CCCCCCCCCC=O | 0.586% | –
28 | C[N+](C)(C)CC(O)CC(=O)[O-] (stereo not given) | 0.0501% | –
29 | CCCCCCCCCCCCCCCCC | 0.814% | –
30 | O=C(O)c1ccccc1OP(=O)(O)O | 1.51% | –
31 | CC(C)(C)c1nnc(NS(=O)(=O)c2ccccc2)s1 | 6.37% | –
32 | CCS(=O)(=O)c1ccc(OC)c(C(=O)OC)c1 | -0.977% | –
33 | CC1(C)CO[C@@H](CC(=O)O)CN1 | 0.339% | –
34 | NC(CSCC(=O)O)C(=O)O (stereo not given) | 5.26% | –
35 | NS(=O)(=O)c1cc2c(cc1Cl)NC(C1CC3C=CC1C3)NS2(=O)=O (stereo not given) | -2.2% | –
36 | N[C@H]1CN(c2c(F)cc3c(=O)c(C(=O)O)cn(C4C[C@H]4F)c3c2Cl)CC12CC2 (stereo not given in full) | -0.0272% | –
37 | c1cnc(N2CCN(Cc3ccc4c(c3)OCO4)CC2)nc1 | 0.822% | –
38 | O=C(O)COc1nn(Cc2ccccc2)c2ccccc12 | 6.88% | –
39 | O=C1CCCN1C1CCCCC1 | -20% | –
40 | Cc1c(NC(C)C)c(=O)n(-c2ccccc2)n1C | 11.9% | –
